# Measured values from article PMC5540273 (PLoS ONE, 2017).
# Key:
# Details in all cases: concentration: 1 μM, replicates: in singlicate; n = 1
# TIE2 = test system: T1, TIE2
# T1 construct: gene TEK
# TLK1 = test system: TLK1
# TLK2 = test system: TLK2
# TNIK = test system: TNIK
# TNK1 = test system: TNK1
# TNK2 = test system: TNK2
# TNNI3K = test system: TNNI3K
# TRKA = test system: T2, TRKA
# T2 construct: gene NTRK1
# TRKB = test system: TRKB
# TRKC = test system: T3, TRKC
# T3 construct: gene NTRK3
# TRPM6 = test system: TRPM6
# TSSK1B = test system: TSSK1B
# TSSK3 = test system: TSSK3
# TTK = test system: TTK
# TXK = test system: TXK
# [1] = test system: TYK2(JH1domain-catalytic)
# [2] = test system: TYK2(JH2domain-pseudokinase)
# TYRO3 = test system: TYRO3
# ULK1 = test system: ULK1
# ULK2 = test system: ULK2
# 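Note: KINOMEscan kinase panel screen.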
Compound,%Inh (TIE2) [%],%Inh (TLK1) [%],%Inh (TLK2) [%],%Inh (TNIK) [%],%Inh (TNK1) [%],%Inh (TNK2) [%],%Inh (TNNI3K) [%],%Inh (TRKA) [%],%Inh (TRKB) [%],%Inh (TRKC) [%],%Inh (TRPM6) [%],%Inh (TSSK1B) [%],%Inh (TSSK3) [%],%Inh (TTK) [%],%Inh (TXK) [%],%Inh [1] [%],%Inh [2] [%],%Inh (TYRO3) [%],%Inh (ULK1) [%],%Inh (ULK2) [%]
Nc1nc(N)c2nc(-c3ccccc3)[nH]c2n1 [SKF-12778],0,0,0,4,0,13,28,52,9,0,11,0,5,4,25,43,74,0,16,9
COc1cc(Nc2nccc(N3CCC(NC(=O)C4COc5ccccc5O4)C3)n2)cc(OC)c1OC (stereo not drawn) [GSK1379761],0,8,0,0,28,6,0,77,31,61,0,0,9,13,10,81,29,0,8,0
Nc1ncnc2c1ncn2-c1cccc2ccccc12 [SKF-97184],0,0,18,10,0,0,0,25,0,6,39,0,0,23,0,68,37,0,24,16
CCn1c(-c2nonc2N)nc2ccccc21 [SB-693162/GW549034],0,5,0,0,0,0,0,20,43,15,0,0,0,29,12,0,25,0,40,31
COc1cc2ncn(-c3cc(OCc4ccncc4)c(C(N)=O)s3)c2cc1OC [GSK336313],7,0,0,13,0,5,0,0,0,0,24,0,11,0,6,3,13,0,16,0
COc1cc2ncn(-c3cc(OCc4ccc(S(C)(=O)=O)cc4)c(C(N)=O)s3)c2cc1OC [GW869979],0,5,0,37,5,18,0,50,31,44,0,0,22,0,0,17,11,19,6,6
Cl.c1ccc(Cn2cnc3cc(Nc4ncnc5ccccc45)ccc32)cc1 [GW272142],0,0,0,0,0,15,0,0,0,0,0,12,10,0,0,13,21,0,7,0
CCS(=O)(=O)c1ccc(OC)c(Nc2ncc(-c3ccc(F)cc3)o2)c1.Cl [GW591947],0,0,0,0,0,12,8,15,0,0,4,10,13,0,0,1,0,4,0,0
O=C(Nc1n[nH]c2nc(-c3ccccc3)c(Br)cc12)C1CC1 [SB-708998],11,0,0,14,0,10,0,28,0,11,18,25,14,24,14,14,1,0,30,0
COc1ccc(-n2cnc3c(N)ncnc32)cc1 [SKF-97236],18,0,0,18,0,0,18,61,9,0,66,11,0,28,12,11,24,0,21,10
COc1cccc(C2=C(N(C)c3ccccc3)C(=O)NC2=O)c1 [SB-334865],0,4,4,0,0,19,11,0,0,23,26,0,7,0,22,12,42,0,19,0
CCCC(=O)Nc1n[nH]c2ncc(-c3cccc4ccccc34)cc12 [SB-642057],0,32,100,0,0,4,5,0,0,0,48,36,0,0,52,0,38,0,18,1
